{"source": "PubChem BioAssay AID845", "about": "(Columbia University Molecular Screening Center, 2007)", "note": "Hit rate of the full screen: of about 94,000 compounds, about 390 (0.41%) were called active. For the sample, actives were picked, then their nearest neighbours and some compounds at random. Values without a mark were called inactive.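 The calls were made as follows: active = cell count reduction more than 3 SD above the screen-wide mean (cut at about 70% in these data); inactive = the rest.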"}
{"assay": "HUVEC cell count loss after compound exposure – imaging, Hoechst nuclear count, IL-1B stimulus, cytotoxicity control for IL-1B NFkB translocation project, primary screen (AID 845);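 also: normalized per plate to untreated control cells as the no-loss baseline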", "settings": "IL-1B stimulated, at 2 µM, hits give high values"}
{"smiles": "CCOCC(=O)Nc1sc2c(c1C(=O)OCC)CCCC2", "cell count reduction": "92% (active)"}
{"smiles": "COc1ccc(/C=C(/NC(=O)c2ccc(C)cc2)c2nc3ccccc3[nH]2)cc1OC", "cell count reduction": "-9.1%"}
{"smiles": "COC(=O)c1cc(NC(=O)CC2C(=O)NCCN2C(=O)c2ccc(F)cc2)cc(C(=O)OC)c1", "note": "(configuration not stated)", "cell count reduction": "-3.7%"}
{"smiles": "Nc1ccc(C(=O)OCC(=O)NC2CCCc3ccccc32)cc1[N+](=O)[O-]", "note": "(configuration not stated)", "cell count reduction": "-106%"}
{"smiles": "CCOc1cc(NC(=O)c2cnccn2)c(OCC)cc1NC(=O)c1ccc(C)cc1", "cell count reduction": "-42.4%"}
{"smiles": "Clc1ccc(CSc2nnc(/C=C/c3ccccc3)o2)c(Cl)c1", "cell count reduction": "-46.7%"}
{"smiles": "CNS(=O)(=O)c1cnccc1N1CCN(c2cccc(C)c2)CC1", "cell count reduction": "-0.7%"}
{"smiles": "CN(C(=O)CSc1nc(C2CC2)nc2ccccc12)c1nc(-c2ccccc2)cs1", "cell count reduction": "0.9%"}
{"smiles": "CCc1cccc(C)c1N(C(=O)Cn1c(CO)nc2ccccc21)C(C)COC", "note": "(configuration not stated)", "cell count reduction": "-7.6%"}
{"smiles": "COc1ccc(Nc2nc(-c3ccccc3)cs2)cc1", "cell count reduction": "3.5%"}
{"smiles": "Cc1cccc(C)c1NC(=O)c1ccc(CN2CCc3ccccc3C2)cc1", "cell count reduction": "-6.8%"}
{"smiles": "O=C(c1ccccc1-c1ccccc1)N1CCOCC1", "cell count reduction": "-0.4%"}
{"smiles": "N#CC1=C(SCc2ccc(C#N)cc2)N=C(N)C(c2nc(-c3ccccc3)cs2)C12CCCCC2", "note": "(configuration not stated)", "cell count reduction": "25.2%"}
{"smiles": "N=c1oc2ccccc2cc1C(=O)N/N=C/c1ccccc1", "cell count reduction": "23.4%"}
{"smiles": "O=C(CNS(=O)(=O)c1ccc(Br)s1)N1CCN(C(=O)c2ccco2)CC1", "cell count reduction": "15.9%"}
{"smiles": "CC1(C)N=C(c2ccccn2)C(C)(C)N1O", "cell count reduction": "10.6%"}
{"smiles": "CCOC(=O)COc1cc(OCC(=O)OCC)c2c(=O)cc(-c3ccccc3)oc2c1", "cell count reduction": "7.8%"}
{"smiles": "Cn1c(=O)c2c(ncn2CC(COCc2ccccc2Cl)OCc2ccccc2Cl)n(C)c1=O", "note": "(configuration not stated)", "cell count reduction": "8.7%"}
{"smiles": "Cc1cc(=O)n2nc(N3CCCC(C(=O)N4CCN(C)CC4)C3)sc2n1", "note": "(configuration not stated)", "cell count reduction": "85.7% (active)"}
{"smiles": "Cc1ccc(O/C=C2\\OC(=O)c3ccccc32)cc1", "cell count reduction": "-34.7%"}
{"smiles": "Cc1oc2nc(SCC(=O)Nc3ccc(S(N)(=O)=O)cc3)nc(NC(=O)c3ccccc3)c2c1C", "cell count reduction": "13.5%"}
{"smiles": "O=C(CN1CCCCCC1)Nc1ccc(Br)cc1Br", "cell count reduction": "6.4%"}
{"smiles": "CC12CCC(C(=O)N3CCN(c4ncccn4)CC3)(c3nc4ccccc4nc31)C2(C)C", "note": "(configuration not stated)", "cell count reduction": "82.1% (active)"}
{"smiles": "CCCC(=O)Nc1nc2ccc(NC(=O)c3cccnc3)cc2s1", "cell count reduction": "-12.3%"}
{"smiles": "O=C(CN1CCCCCC1)N1c2ccccc2Sc2ccc(C(F)(F)F)cc21", "cell count reduction": "-33.3%"}
{"smiles": "CCOc1ccc(CN2CCCN(C)CC2)cc1", "cell count reduction": "-10.1%"}
{"smiles": "C/C=C/C(=O)Nc1nnc(C(C)C)s1", "cell count reduction": "7.2%"}
{"smiles": "CCOC(=O)c1c(NC(=O)/C=C/c2ccco2)sc(C)c1C", "cell count reduction": "-43.8%"}
{"smiles": "CC(Oc1ccc(Cl)cc1)c1ccnn1S(C)(=O)=O", "note": "(configuration not stated)", "cell count reduction": "7.5%"}
{"smiles": "COc1ccc(-c2nnc(SCC(=O)c3ccc4c(c3)OCCO4)o2)cc1", "cell count reduction": "-13.4%"}
{"smiles": "O=c1c2ccccc2nc2n1C(CSc1ccc(F)cc1)CN2", "note": "(configuration not stated)", "cell count reduction": "-9.2%"}
{"smiles": "CCOc1ccccc1NC(=O)C1CCCN(C(=O)Nc2ccccc2)C1", "note": "(configuration not stated)", "cell count reduction": "-30.5%"}
{"smiles": "Cc1ccc(Nc2nnc(SCc3ccccc3)s2)cc1", "cell count reduction": "22.5%"}
{"smiles": "CCOC(=O)C1(S(=O)(=O)c2ccc(Cl)cc2)CCN(Cc2ccccc2)CC1", "cell count reduction": "-78.7%"}
{"smiles": "Cc1cc(-c2ccccc2)n2nc(C)c(-c3ccccc3)c2n1", "cell count reduction": "-18.8%"}
{"smiles": "CSc1ccc(C#N)cc1NC(=O)c1ccc(Cl)cc1", "cell count reduction": "-20.7%"}
{"smiles": "COc1cc(OC)nc(NC(=O)CCl)n1", "cell count reduction": "-85.3%"}
{"smiles": "O=[N+]([O-])c1ccccc1/C=N/n1c(COc2ccccc2)n[nH]c1=S", "cell count reduction": "-18.2%"}
{"smiles": "CC1CCCCN1S(=O)(=O)c1ccc(C(=O)Nc2nnc(-c3cccs3)o2)cc1", "note": "(configuration not stated)", "cell count reduction": "-4.4%"}
{"smiles": "CNC(=S)N1N=C(c2ccccc2)CC1c1ccc(Br)cc1", "note": "(configuration not stated)", "cell count reduction": "-18.6%"}
{"smiles": "O=C(NCc1cccnc1)Nc1ccccc1F", "cell count reduction": "30.7%"}
{"smiles": "CCOC(=O)c1c(NC(=O)CSc2nnc(C)c(=O)[nH]2)sc2c1CCC2", "cell count reduction": "-24.4%"}
{"smiles": "CC(Sc1nncn1C)C(=O)Nc1ccccc1-c1ccccc1", "note": "(configuration not stated)", "cell count reduction": "35.5%"}
{"smiles": "O=C(O)CCCCc1nc2ccccc2s1", "cell count reduction": "0.3%"}
{"smiles": "O=C(NCCN1CCN(Cc2ccccc2)CC1)c1cc2c(=O)[nH]c3ccccc3c2s1", "cell count reduction": "26.5%"}
{"smiles": "Cc1ccc(Oc2ccc3c(c2)C(=O)N(c2cccc4cccnc24)C3=O)cc1", "cell count reduction": "-63.9%"}
{"smiles": "O=C(CNC(=O)Cc1ccccc1)NCC(=O)OCC(=O)c1ccccc1Cl", "cell count reduction": "-68.8%"}
{"smiles": "Cc1nc2c(-c3ccccc3)c(C)[nH]n2c(=O)c1Cl", "cell count reduction": "86.7% (active)"}
{"smiles": "Cc1ccc(OCCCC(=O)Nc2ccc(N3CCOCC3)cc2)cc1", "cell count reduction": "10.3%"}
{"smiles": "COc1cc(/C=N/O)cc(Br)c1OCc1cccc(Cl)c1", "cell count reduction": "-29.3%"}
{"smiles": "CCCNC(=O)N1CCN(C(=O)NCCC)CC1", "cell count reduction": "4.6%"}
{"smiles": "c1cnc(Nc2nc(-c3ccc4ccccc4c3)cs2)nc1", "cell count reduction": "22.7%"}
{"smiles": "O=c1[nH]c(SCc2ccccc2)nnc1-c1ccccc1", "cell count reduction": "-19.8%"}
{"smiles": "COc1ccc(S(=O)(=O)N2CCCC(C(=O)N3CCN(C)CC3)C2)cc1C", "note": "(configuration not stated)", "cell count reduction": "-33.6%"}
{"smiles": "O=C(/C=C/Nc1ccccc1OC(F)(F)F)C(F)(F)F", "cell count reduction": "-22.1%"}
{"smiles": "Cc1cccc(N(CC(=O)N2CCOCC2)S(C)(=O)=O)c1", "cell count reduction": "-61.2%"}
{"smiles": "Cc1ccccc1OCC(=O)NCC(=O)OCC(=O)c1ccc2ccccc2c1", "cell count reduction": "13%"}
{"smiles": "O=C(C(NS(=O)(=O)c1cccc2nsnc12)c1ccccc1)N1CCN(c2ccccn2)CC1", "note": "(configuration not stated)", "cell count reduction": "-35.8%"}
{"smiles": "COc1ccc(C)cc1S(=O)(=O)Nc1cccc(Cl)c1Cl", "cell count reduction": "6.2%"}
{"smiles": "Cc1ccc(SCC2=NNC(=O)C2)cc1", "cell count reduction": "-29.7%"}
{"smiles": "COc1ccc(S(=O)(=O)Nc2ccc3c(c2)OCO3)cc1Cl", "cell count reduction": "81.3% (active)"}
{"smiles": "O=c1[nH]n(-c2cccc(Cl)c2)c2ncccc12", "cell count reduction": "-27.9%"}
{"smiles": "CCCCOC(=O)Nc1sc2nc(C)cc(C)c2c1-n1cccc1", "cell count reduction": "-2.8%"}
{"smiles": "CCC(C(=O)NCc1ccc(OC)cc1)n1nc(C)n2c(cc3occc32)c1=O", "note": "(configuration not stated)", "cell count reduction": "9.6%"}
{"smiles": "CCCC(O)(c1ccc(OC)cc1)C(CN(C)C)c1ccccc1", "note": "(configuration not stated)", "cell count reduction": "-16.3%"}
{"smiles": "CC(C)CNS(=O)(=O)c1ccc(OCC(=O)Nc2ccc3c(c2)OCO3)c(Cl)c1", "cell count reduction": "-38.8%"}
{"smiles": "Cc1ccc(OCC(=O)N2CCN(C(=O)c3cccnc3)CC2)cc1", "cell count reduction": "-38.8%"}
{"smiles": "O=C(Cc1ccc(S(=O)(=O)N2CCCC2)s1)NC1CCCCCC1", "cell count reduction": "-2.6%"}
{"smiles": "O=[N+]([O-])c1ccc(Oc2ccc(F)cc2Br)c2ccncc12", "cell count reduction": "5.4%"}
{"smiles": "Cc1nnc(SCC(=O)NC2CCCC2)s1", "cell count reduction": "22.6%"}
{"smiles": "COc1ccc(F)cc1S(=O)(=O)Nc1ccc2c(c1)OCO2", "cell count reduction": "-1.3%"}
{"smiles": "CCCOC(=O)Nc1sc2c(c1C(=O)OCC)CCC2", "cell count reduction": "11.4%"}
{"smiles": "O=C(Nc1ccccc1Cl)O/N=C(/c1ccccc1)c1ccccn1", "cell count reduction": "-21.6%"}
{"smiles": "CC(=O)c1cnn(-c2cc(Oc3ccc(F)cc3)ncn2)c1C", "cell count reduction": "-1.7%"}
{"smiles": "Cc1nc(SCC(=O)N2CCc3ccccc3C2)c2c(C)c(C)sc2n1", "cell count reduction": "-25.7%"}
{"smiles": "O=C(Cc1ccccc1)Nc1c(C(=O)N2CCCCCC2)cnn1-c1ccccc1", "cell count reduction": "-8.3%"}
{"smiles": "CCOC(=O)c1ccc2c(c1)nc(C)n2CC", "cell count reduction": "8.9%"}
{"smiles": "COc1ccc(C)cc1NC(=O)CCS(=O)(=O)c1cccc2nonc12", "cell count reduction": "0.3%"}
{"smiles": "COC(=O)CNC(=O)c1ccccc1[N+](=O)[O-]", "cell count reduction": "22.7%"}
{"smiles": "Cc1cccc(CCNS(=O)(=O)c2ccc(S(=O)(=O)NC3CCCC3)cc2)c1", "cell count reduction": "-6.4%"}
{"smiles": "C=CCOc1ccc(Cl)cc1CNCCCN1CCOCC1", "cell count reduction": "6.4%"}
{"smiles": "CCN(CC)S(=O)(=O)c1ccc(N2CCOCC2)c(C(=O)O)c1", "cell count reduction": "5.3%"}
{"smiles": "COc1ccc(-c2cc(C(=O)NCc3ccco3)no2)cc1OC", "cell count reduction": "3%"}
{"smiles": "CC(C(=O)Nc1ccccc1-c1ccccc1)N1CCOCC1", "note": "(configuration not stated)", "cell count reduction": "91.2% (active)"}
{"smiles": "O=C(NNC(=O)c1cccnc1)Nc1ccccc1", "cell count reduction": "19.6%"}
{"smiles": "CC(=O)c1nn(-c2cccc(Br)c2)cc1C(=O)c1cccc2ccccc12", "cell count reduction": "-1.6%"}
{"smiles": "COCCCNC(=O)CN1CCN(Cc2ccccc2Cl)C1=O", "cell count reduction": "-10.5%"}
{"smiles": "Cc1cccn2c(=O)c(/C=C(\\C#N)S(=O)(=O)c3ccc(Cl)cc3)c(N3CCC(C(N)=O)CC3)nc12", "cell count reduction": "28.1%"}
{"smiles": "CCCc1ccc(OCC(=O)NNC(=S)NC(=O)c2ccco2)cc1", "cell count reduction": "-2.4%"}
{"smiles": "Cc1ccc(-c2csc(SCC(=O)Nc3cc(C)on3)n2)cc1", "cell count reduction": "8.8%"}
{"smiles": "COCC(C)NC(=O)c1ccc(-n2nc(C(F)(F)F)cc2-c2cccs2)cc1", "note": "(configuration not stated)", "cell count reduction": "-9.2%"}
{"smiles": "Cc1ccc(NC(=S)N/N=C2/CCCc3c(C)cc(C)cc32)cc1", "cell count reduction": "-6.1%"}
{"smiles": "CCc1c(O)nc(SCC(=O)Nc2ccccc2)n(C(C)CC)c1=O", "note": "(configuration not stated)", "cell count reduction": "-2.8%"}
{"smiles": "COc1cccc(NC(=O)c2nn(C34CC5CC(CC(C5)C3)C4)cc2[N+](=O)[O-])c1", "cell count reduction": "-1.4%"}
{"smiles": "CSCCC(NC(=O)COc1ccccc1)C(=O)OCC(=O)c1cc2ccccc2o1", "note": "(configuration not stated)", "cell count reduction": "-13.3%"}
{"smiles": "Cc1ccc(NC(=S)NC(=O)c2ccc(-c3ccccc3)cc2)cc1", "cell count reduction": "-7.3%"}
{"smiles": "Cc1ccc(S(=O)(=O)N(c2cccc(C)c2)C2CCS(=O)(=O)C2)cc1", "note": "(configuration not stated)", "cell count reduction": "5.1%"}
